About 7,900 targets were measured; listed, in parts, are those with a hit and a random draw of the rest. About 0.6% of all pairs of compound and target were hits. A number with no mark means an inactive call.
compound: CCN(CC)Cc1ccc2cc(COC(=O)Nc3ccc(C(=O)NO)cc3)ccc2c1 [givinostat]; test: log2 fold change, soluble protein after heating vs DMSO (PISA); higher = thermal stabilisation; K562 cells, 10 uM, 30 min; active = over 0.2 and 3.5 SD of the protein, either way, in both replicates (recomputed)
In short: (§1)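 K562 cells at 2×10^6 cells/mL were treated with 10 μM compound for 30 min. Aliquots were heated for 3 min across 48°C-58°C, pooled, and extracted in PBS with 0.5% NP-40 at 4°C; soluble protein was the supernatant after 21,000xg for 90 min. Soluble protein was quantified by TMTpro 16plex LC-MS/MS with channel sums equalised, and reported as log2 fold change in thermal stability against DMSO controls, with values from duplicates.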

Chain of UniProt O75146 (O75146 whole entry, looked up): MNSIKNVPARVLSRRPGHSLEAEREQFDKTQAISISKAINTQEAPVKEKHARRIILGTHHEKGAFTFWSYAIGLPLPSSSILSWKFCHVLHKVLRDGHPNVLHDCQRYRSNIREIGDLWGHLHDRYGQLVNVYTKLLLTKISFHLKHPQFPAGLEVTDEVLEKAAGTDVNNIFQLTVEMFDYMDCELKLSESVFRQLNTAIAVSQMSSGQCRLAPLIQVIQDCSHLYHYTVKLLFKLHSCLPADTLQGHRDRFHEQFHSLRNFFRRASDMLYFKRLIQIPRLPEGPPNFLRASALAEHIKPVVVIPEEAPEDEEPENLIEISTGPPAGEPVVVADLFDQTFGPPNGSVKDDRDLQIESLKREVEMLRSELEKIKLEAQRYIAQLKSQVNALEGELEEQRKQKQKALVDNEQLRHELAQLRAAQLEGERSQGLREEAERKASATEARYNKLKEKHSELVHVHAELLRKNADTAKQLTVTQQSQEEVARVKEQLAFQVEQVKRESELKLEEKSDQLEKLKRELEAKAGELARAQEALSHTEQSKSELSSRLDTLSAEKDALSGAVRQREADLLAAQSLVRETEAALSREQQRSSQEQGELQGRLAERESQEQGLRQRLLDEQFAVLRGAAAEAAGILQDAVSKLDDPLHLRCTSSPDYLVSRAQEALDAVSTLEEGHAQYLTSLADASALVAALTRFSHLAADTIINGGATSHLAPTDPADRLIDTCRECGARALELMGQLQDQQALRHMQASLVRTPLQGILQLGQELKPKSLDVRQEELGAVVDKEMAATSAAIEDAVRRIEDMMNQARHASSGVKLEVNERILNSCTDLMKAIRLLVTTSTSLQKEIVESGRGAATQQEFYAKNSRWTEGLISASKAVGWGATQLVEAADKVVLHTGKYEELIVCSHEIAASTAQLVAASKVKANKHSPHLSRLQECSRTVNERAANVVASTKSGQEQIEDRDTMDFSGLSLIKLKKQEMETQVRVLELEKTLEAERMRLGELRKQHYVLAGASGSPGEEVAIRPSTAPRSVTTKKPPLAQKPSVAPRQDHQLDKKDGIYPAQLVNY
Chain of UniProt Q8N2G8 (Q8N2G8 whole entry, looked up): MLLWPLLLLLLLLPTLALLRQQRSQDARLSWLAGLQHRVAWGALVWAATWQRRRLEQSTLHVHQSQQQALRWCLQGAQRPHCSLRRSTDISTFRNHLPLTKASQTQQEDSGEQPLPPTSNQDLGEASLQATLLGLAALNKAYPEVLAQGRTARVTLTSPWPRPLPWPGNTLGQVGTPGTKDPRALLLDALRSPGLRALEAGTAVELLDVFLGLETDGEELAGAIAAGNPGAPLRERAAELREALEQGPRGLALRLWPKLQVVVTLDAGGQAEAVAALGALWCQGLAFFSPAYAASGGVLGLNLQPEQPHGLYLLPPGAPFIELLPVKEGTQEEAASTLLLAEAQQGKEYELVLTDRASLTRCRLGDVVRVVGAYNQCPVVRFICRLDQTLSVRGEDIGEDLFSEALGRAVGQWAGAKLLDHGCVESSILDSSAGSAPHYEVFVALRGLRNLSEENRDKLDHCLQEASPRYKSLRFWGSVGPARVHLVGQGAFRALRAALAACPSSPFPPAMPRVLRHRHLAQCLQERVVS
Chain of UniProt Q9NZC3 (Q9NZC3 whole entry, looked up): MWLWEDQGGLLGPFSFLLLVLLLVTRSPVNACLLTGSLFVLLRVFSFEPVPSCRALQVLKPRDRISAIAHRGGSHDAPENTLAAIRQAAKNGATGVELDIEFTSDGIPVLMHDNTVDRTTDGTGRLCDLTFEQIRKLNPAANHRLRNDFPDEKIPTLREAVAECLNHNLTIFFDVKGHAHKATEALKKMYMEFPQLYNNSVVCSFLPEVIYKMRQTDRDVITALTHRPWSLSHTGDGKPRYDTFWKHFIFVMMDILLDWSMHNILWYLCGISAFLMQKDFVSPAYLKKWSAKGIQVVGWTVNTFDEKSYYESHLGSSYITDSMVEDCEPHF
Chain of UniProt Q9H4G4 (Q9H4G4 whole entry, looked up): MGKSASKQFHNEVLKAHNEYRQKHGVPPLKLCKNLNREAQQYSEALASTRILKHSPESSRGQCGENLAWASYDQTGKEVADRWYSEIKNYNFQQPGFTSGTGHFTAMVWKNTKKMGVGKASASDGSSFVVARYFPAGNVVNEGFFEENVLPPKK
Chain of UniProt P09211 (P09211 whole entry, looked up): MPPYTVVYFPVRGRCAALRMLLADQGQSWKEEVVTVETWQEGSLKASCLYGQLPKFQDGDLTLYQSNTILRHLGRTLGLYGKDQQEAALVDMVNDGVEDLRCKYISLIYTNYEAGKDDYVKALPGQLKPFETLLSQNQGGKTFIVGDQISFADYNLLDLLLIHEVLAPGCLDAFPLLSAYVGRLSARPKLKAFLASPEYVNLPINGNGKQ
Chain of UniProt O60725 (O60725 whole entry, looked up): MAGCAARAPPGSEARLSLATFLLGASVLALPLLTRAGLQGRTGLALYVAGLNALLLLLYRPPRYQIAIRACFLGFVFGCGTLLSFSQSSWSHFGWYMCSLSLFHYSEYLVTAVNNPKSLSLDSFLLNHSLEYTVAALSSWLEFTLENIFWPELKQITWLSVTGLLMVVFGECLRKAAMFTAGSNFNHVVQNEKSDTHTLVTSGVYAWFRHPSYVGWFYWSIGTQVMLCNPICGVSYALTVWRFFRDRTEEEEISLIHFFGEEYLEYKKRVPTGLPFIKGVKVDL
Chain of UniProt Q9BXW9 (Q9BXW9 whole entry, looked up): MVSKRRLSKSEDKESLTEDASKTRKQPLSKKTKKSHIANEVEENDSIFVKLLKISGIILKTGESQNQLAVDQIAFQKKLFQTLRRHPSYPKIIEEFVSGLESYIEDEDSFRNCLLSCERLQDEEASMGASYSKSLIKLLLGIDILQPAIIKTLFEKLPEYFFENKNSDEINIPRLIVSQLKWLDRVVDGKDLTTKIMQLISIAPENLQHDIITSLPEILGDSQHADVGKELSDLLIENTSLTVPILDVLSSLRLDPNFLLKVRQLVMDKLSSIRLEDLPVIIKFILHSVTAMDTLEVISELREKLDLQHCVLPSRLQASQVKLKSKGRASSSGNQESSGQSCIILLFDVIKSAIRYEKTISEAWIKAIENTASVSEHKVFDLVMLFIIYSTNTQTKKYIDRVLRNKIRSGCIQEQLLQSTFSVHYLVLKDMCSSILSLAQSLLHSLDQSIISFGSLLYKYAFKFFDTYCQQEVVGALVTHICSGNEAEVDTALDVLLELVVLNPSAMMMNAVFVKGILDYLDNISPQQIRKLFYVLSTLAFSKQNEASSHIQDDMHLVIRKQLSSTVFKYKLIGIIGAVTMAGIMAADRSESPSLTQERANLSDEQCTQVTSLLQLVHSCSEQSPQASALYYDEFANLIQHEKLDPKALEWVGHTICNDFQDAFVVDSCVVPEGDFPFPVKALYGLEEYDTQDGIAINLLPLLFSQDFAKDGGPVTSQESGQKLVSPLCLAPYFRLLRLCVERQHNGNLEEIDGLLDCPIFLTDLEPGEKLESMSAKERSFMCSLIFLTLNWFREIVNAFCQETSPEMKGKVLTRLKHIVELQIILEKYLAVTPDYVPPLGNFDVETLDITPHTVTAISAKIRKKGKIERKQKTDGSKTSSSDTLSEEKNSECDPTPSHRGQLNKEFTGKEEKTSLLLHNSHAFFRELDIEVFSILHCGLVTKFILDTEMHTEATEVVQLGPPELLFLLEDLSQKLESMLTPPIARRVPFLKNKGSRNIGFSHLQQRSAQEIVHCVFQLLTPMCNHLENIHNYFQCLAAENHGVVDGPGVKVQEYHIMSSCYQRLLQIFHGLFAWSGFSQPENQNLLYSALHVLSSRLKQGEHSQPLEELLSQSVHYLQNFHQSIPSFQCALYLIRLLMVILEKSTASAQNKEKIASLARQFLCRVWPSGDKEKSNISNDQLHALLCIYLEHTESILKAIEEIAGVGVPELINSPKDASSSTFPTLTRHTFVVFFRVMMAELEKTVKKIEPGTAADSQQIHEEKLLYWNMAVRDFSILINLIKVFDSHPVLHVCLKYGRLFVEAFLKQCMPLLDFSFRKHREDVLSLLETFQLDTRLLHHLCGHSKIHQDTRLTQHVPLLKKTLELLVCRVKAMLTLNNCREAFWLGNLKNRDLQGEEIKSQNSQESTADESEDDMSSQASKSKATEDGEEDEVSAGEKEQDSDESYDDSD
Chain of UniProt P36969 (P36969 whole entry, looked up): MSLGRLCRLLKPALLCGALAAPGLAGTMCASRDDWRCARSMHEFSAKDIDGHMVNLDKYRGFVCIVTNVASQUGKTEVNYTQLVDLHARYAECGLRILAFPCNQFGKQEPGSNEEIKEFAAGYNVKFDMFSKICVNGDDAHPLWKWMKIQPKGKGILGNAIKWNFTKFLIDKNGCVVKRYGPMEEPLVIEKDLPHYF
Chain of UniProt Q9Y692 (Q9Y692 whole entry, looked up): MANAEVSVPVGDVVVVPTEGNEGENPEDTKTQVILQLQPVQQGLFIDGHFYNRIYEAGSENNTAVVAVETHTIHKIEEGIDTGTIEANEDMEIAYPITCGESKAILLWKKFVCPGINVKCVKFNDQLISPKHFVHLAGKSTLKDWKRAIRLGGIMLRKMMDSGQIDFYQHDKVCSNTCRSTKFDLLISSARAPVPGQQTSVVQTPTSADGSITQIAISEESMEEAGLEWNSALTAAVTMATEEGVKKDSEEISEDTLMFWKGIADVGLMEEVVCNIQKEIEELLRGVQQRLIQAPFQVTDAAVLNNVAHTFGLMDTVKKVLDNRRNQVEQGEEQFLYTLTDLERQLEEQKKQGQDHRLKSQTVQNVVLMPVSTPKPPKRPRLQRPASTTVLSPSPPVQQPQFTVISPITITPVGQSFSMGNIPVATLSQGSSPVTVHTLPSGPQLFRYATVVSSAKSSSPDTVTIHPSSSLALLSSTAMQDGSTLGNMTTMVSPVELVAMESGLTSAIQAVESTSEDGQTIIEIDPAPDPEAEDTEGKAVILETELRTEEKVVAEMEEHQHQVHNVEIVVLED
Chain of UniProt Q01628 (Q01628 whole entry, looked up): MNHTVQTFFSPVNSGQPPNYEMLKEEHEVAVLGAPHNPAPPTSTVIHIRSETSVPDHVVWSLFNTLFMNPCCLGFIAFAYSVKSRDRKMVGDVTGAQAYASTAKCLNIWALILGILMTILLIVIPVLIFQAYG

Row | Target | log2 fold change
1 | FAT1 (UniProt Q14517) | 0.044
2 | GAB2 (UniProt Q9UQC2) | 0.101
3 | GLCCI1 (UniProt Q86VQ1) | 0.045
4 | FANCI (UniProt Q9NVI1) | 0.043
5 | GALNT11 (UniProt Q8NCW6) | 0.027
6 | FDPS (UniProt P14324) | 0.156
7 | HPCAL1 (UniProt P37235) | -0.041
8 | FCHO1 (UniProt O14526) | 0.073
9 | HIP1R (UniProt O75146) | 0.059
10 | HADHB (UniProt P55084) | 0.064
11 | GHDC (UniProt Q8N2G8) | -0.025
12 | FEN1 (UniProt P39748) | 0.096
13 | GOPC (UniProt Q9HD26) | 0.152
14 | FDFT1 (UniProt P37268) | -0.018
15 | GDE1 (UniProt Q9NZC3) | -0.052
16 | ICMT (UniProt O60725) | -0.037

Row | Target | log2 fold change
17 | GAK (UniProt O14976) | 0.64
18 | GSTP1 (UniProt P09211) | -0.019
19 | FOXO3 (UniProt O43524) | 0.012
20 | FDXR isoform 7 (UniProt P22570) | -0.021
21 | HNRNPH2 (UniProt P55795) | 0.109
22 | GLIPR2 (UniProt Q9H4G4) | 0.009
23 | FIBP (UniProt O43427) | -0.009
24 | HNRNPC isoform 2 (UniProt P07910) | 0.241
25 | FBXO7 (UniProt Q9Y3I1) | 0.03
26 | GPS2 (UniProt Q13227) | -0.145
27 | GGA2 (UniProt Q9UJY4) | -0.03
28 | GMEB1 (UniProt Q9Y692) | 0.058
29 | FANCD2 isoform 1 (UniProt Q9BXW9) | 0.017
30 | GPX4 (UniProt P36969) | -0.451 (active)
31 | IFITM3 (UniProt Q01628) | -0.036

compound: CCN(CCCOc1ccc2c(Nc3cc(CC(=O)Nc4cccc(F)c4)[nH]n3)ncnc2c1)CCOP(=O)(O)O [barasertib]; test: as above
In short: as §1

Row | Target | log2 fold change
32 | FAT1 (UniProt Q14517) | 0.045
33 | GLCCI1 (UniProt Q86VQ1) | -0.075
34 | FANCI (UniProt Q9NVI1) | 0.029
35 | GALNT11 (UniProt Q8NCW6) | 0.118
36 | FDPS (UniProt P14324) | 0.081
37 | HDAC1 (UniProt Q13547) | 0.024
38 | HDAC2 (UniProt Q92769) | -0.039
39 | HDAC7 isoform 5 (UniProt Q8WUI4) | 0
40 | GEMIN2 (UniProt O14893) | 0.078
41 | HPCAL1 (UniProt P37235) | 0.019
42 | HIP1R (UniProt O75146) | 0.041
43 | HADHB (UniProt P55084) | 0
44 | GHDC (UniProt Q8N2G8) | -0.008
45 | FEN1 (UniProt P39748) | 0.088
46 | GOPC (UniProt Q9HD26) | -0.116
47 | FDFT1 (UniProt P37268) | 0.009

Row | Target | log2 fold change
48 | GDE1 (UniProt Q9NZC3) | -0.049
49 | ICMT (UniProt O60725) | 0.022
50 | GSTP1 (UniProt P09211) | 0.023
51 | FDXR isoform 7 (UniProt P22570) | 0.035
52 | HNRNPH2 (UniProt P55795) | 0.014
53 | GLIPR2 (UniProt Q9H4G4) | 0
54 | FIBP (UniProt O43427) | -0.071
55 | HNRNPC isoform 2 (UniProt P07910) | -0.095
56 | FBXO7 (UniProt Q9Y3I1) | 0.02
57 | GPS2 (UniProt Q13227) | -0.008
58 | GGA2 (UniProt Q9UJY4) | 0.051
59 | GMEB1 (UniProt Q9Y692) | 0.008
60 | FANCD2 isoform 1 (UniProt Q9BXW9) | 0.043
61 | GPX4 (UniProt P36969) | -0.012
62 | IFITM3 (UniProt Q01628) | 0.051

compound: CC[C@@H]1C(=O)N(C)c2cnc(Nc3ccc(C(=O)NC4CCN(C)CC4)cc3OC)nc2N1C1CCCC1; test: as above
In short: as §1

Row | Target | log2 fold change
63 | GAB2 (UniProt Q9UQC2) | -0.203
64 | GLCCI1 (UniProt Q86VQ1) | -0.048
65 | FANCI (UniProt Q9NVI1) | -0.277 (active)
66 | GALNT11 (UniProt Q8NCW6) | 0.057
67 | FDPS (UniProt P14324) | -0.059
68 | HDAC1 (UniProt Q13547) | -0.025
69 | HDAC2 (UniProt Q92769) | 0.024
70 | HDAC7 isoform 5 (UniProt Q8WUI4) | 0.051
71 | GEMIN2 (UniProt O14893) | -0.203
72 | HPCAL1 (UniProt P37235) | -0.076
73 | FCHO1 (UniProt O14526) | -0.186
74 | HIP1R (UniProt O75146) | -0.035
75 | HADHB (UniProt P55084) | 0.082
76 | GHDC (UniProt Q8N2G8) | -0.075
77 | FEN1 (UniProt P39748) | -0.073
78 | FDFT1 (UniProt P37268) | -0.067
79 | GDE1 (UniProt Q9NZC3) | 0.033

Row | Target | log2 fold change
80 | ICMT (UniProt O60725) | 0.202
81 | GAK (UniProt O14976) | 0.673
82 | GSTP1 (UniProt P09211) | 0.295 (active)
83 | FOXO3 (UniProt O43524) | -0.092
84 | FDXR isoform 7 (UniProt P22570) | 0.052
85 | HNRNPH2 (UniProt P55795) | -0.119
86 | GLIPR2 (UniProt Q9H4G4) | -0.047
87 | FIBP (UniProt O43427) | 0.164
88 | HNRNPC isoform 2 (UniProt P07910) | 0.238
89 | FBXO7 (UniProt Q9Y3I1) | 0.079
90 | GPS2 (UniProt Q13227) | 0.151
91 | GGA2 (UniProt Q9UJY4) | 0.022
92 | GMEB1 (UniProt Q9Y692) | -0.071
93 | FANCD2 isoform 1 (UniProt Q9BXW9) | -0.229
94 | GPX4 (UniProt P36969) | 0.019
95 | IFITM3 (UniProt Q01628) | -0.004

Reference: the supplement of paper PMC10849652
